According to PubChem BioAssay (Tox21):
Calls of active or inactive are those of the source. Unless noted, calls follow the shape of the dose curve; as a rule, active = well fitted curve in the direction sought with a large enough effect in the repeat runs; inconclusive = weak or mixed curves; inactive = no such curve, though single readings can be large; an effect the other way counts as inactive or inconclusive.

Key:
[1] = qHTS assay for small molecules that induce genotoxicity in human embryonic kidney cells expressing luciferase-tagged ATAD5 (AID 651632); also: nearly all actives have a fitted effect of over 15% in size
In short: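 Cells were seeded at 2,000 per well, dosed with compound, and incubated 16 hr at 37C in 5% CO2. Luciferase activity was then quantified after a 30 min room-temperature incubation with Amplite.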

[2] = qHTS assay for small molecule agonists of the p53 signaling pathway - cell viability (AID 651633; calls by dose curve; also: nearly all actives have a fitted effect of over 30% in size; also: potency is read from the fitted curve at half-maximal effect)
In short: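 p53RE-bla cells were treated with compound for 16 hours at 37 C. Cytotoxicity was then measured as CellTiter-Glo luminescence after 30 min at room temperature.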

[3] = qHTS assay for small molecules that induce genotoxicity in human embryonic kidney cells expressing luciferase-tagged ATAD5 - cell viability (AID 651634; calls by dose curve; also: nearly all actives have a fitted effect of over 25% in size; also: potency is read from the fitted curve at half-maximal effect)
In short: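 Cells (HEK293T, luciferase-tagged ATAD5) are seeded at 2,000 per well, dosed with compound or DMSO vehicle, and incubated 15.5 hr at 37C and 5% CO2. CellTiter-Fluor is added for 30 min before fluorescence is measured.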

[4] = qHTS assay for small molecule disruptors of the mitochondrial membrane potential - cell viability (AID 720634; calls by dose curve;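 also: human HepG2 liver cancer cells; nearly all actives have a fitted effect of over 20% in size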)
In short: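 Cytotoxicity was measured by ATP quantitation in HepG2 wells that had first been treated with compound for 1 hr and stained with m-MPI dye; CellTiter-Glo incubation was 30 min at room temperature.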

[5] = qHTS assay to test for compound auto fluorescence at 590 nm (red) in HepG2 cells (AID 720674)
In short: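 Fluorescence at 590 nm emission following 540 nm excitation was recorded from HepG2 wells one hour after compound transfer, with DMSO-only wells as vehicle and Rose Bengal sodium equivalency as the scale.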

[6] = qHTS assay to test for compound auto fluorescence at 535 nm (green) in HepG2 cells (AID 720675)
[7] = qHTS assay to test for compound auto fluorescence at 460 nm (blue) in HEK293 cells (AID 720678)
In short: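 Intrinsic compound fluorescence is recorded in live HEK293 cultures after overnight incubation at 37C, 5% CO2, using excitation 405 nm and emission 460 nm. Values are referenced to triamterene.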

[8] = qHTS assay to test for compound auto fluorescence at 590 nm (red) in HEK293 cells (AID 720679)
In short: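 Red autofluorescence, HEK293 cells: 2,000 cells/well; attach 4-5 hr 37C; add 23 nL cpd or DMSO; incubate o/n 37C 5% CO2; read Ex540/Em590; Rose Bengal sodium reference.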

[9] = qHTS assay to test for compound auto fluorescence at 535 nm (green) in HEK293 cells (AID 720680)
[10] = qHTS assay to test for compound auto fluorescence at 535 nm (green) in HEK293 cell free culture (AID 720682)
In short: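 Compounds were pin-transferred into cell-free DMEM with 10% FBS, and green fluorescence was read at excitation 485 nm and emission 535 nm. Intensities were expressed as fluorescein-equivalent values.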

[11] = qHTS assay to test for compound auto fluorescence at 590 nm (red) in HEK293 cell free culture (AID 720683)
In short: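 Cell-free wells of DMEM with 10% FBS received compound, and intrinsic fluorescence was read at excitation/emission 540/590 nm. Values expressed as equivalence to Rose Bengal sodium.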

[12] = qHTS assay to test for compound auto fluorescence at 590 nm (red) in HepG2 cell free culture (AID 720684)
In short: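 Auto fluorescence equivalency versus Rose Bengal sodium, red channel Ex/Em 540/590 nm; compounds in cell-free MEM/10% FBS; DMSO vehicle control.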

[13] = qHTS assay to test for compound auto fluorescence at 460 nm (blue) in HepG2 cell free culture (AID 720685)
In short: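 Cell-free plates of MEM plus 10% FBS received 23 nL compound or DMSO vehicle; blue-channel (405/460 nm) intensity scored against triamterene as reference fluorophore.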

[14] = qHTS assay to test for compound auto fluorescence at 535 nm (green) in HepG2 cell free culture (AID 720686)
[15] = qHTS assay to test for compound auto fluorescence at 460 nm (blue) in HepG2 cells (AID 720687)
In short: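 HepG2 cells in MEM with 10% FBS, attached overnight at 37 C, were exposed to compound or DMSO for 1 hr at 37 C, 5% CO2. Blue fluorescence was read at 405/460 nm, with triamterene as reference fluorophore.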

[16] = qHTS assay for small molecule disruptors of the mitochondrial membrane potential (AID 720635); also: potency is read from the fitted curve at half-maximal effect
In short: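 HepG2 cells exposed to compound 1 hr at 37C, then Mito-MPS dye 30 min. Ratio read of aggregate (540/590 nm) versus monomer (490/535 nm) fluorescence.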

[17] = qHTS assay to test for compound auto fluorescence at 460 nm (blue) in HEK293 cell free culture (AID 720681)
In short: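 Compounds were added to cell-free DMEM with 10% FBS and fluorescence read directly. The blue channel used 405 nm excitation and 460 nm emission, with triamterene as the reference fluorophore.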

[18] = target: Glucocorticoid receptor (Homo sapiens) (UniProt P04150); test: qHTS assay to identify small molecule agonists of the glucocorticoid receptor (GR) signaling pathway (AID 720691; active = well fitted activation curve with a large enough effect in the signal ratio in the repeat runs, not every such curve was filed as active; inconclusive = weak or mixed curves, or effect the other way; inactive = no such curve, though single readings can be large or run the other way; the % refers to the signal ratio; also: potency is read from the fitted curve at half-maximal effect); conditions: GR-bla HeLa, beta-lactamase reporter ratio, 18 h; activation: at 62.4 µM (top of the series)
Glucocorticoid receptor (Homo sapiens), sequence (P04150 whole entry, looked up): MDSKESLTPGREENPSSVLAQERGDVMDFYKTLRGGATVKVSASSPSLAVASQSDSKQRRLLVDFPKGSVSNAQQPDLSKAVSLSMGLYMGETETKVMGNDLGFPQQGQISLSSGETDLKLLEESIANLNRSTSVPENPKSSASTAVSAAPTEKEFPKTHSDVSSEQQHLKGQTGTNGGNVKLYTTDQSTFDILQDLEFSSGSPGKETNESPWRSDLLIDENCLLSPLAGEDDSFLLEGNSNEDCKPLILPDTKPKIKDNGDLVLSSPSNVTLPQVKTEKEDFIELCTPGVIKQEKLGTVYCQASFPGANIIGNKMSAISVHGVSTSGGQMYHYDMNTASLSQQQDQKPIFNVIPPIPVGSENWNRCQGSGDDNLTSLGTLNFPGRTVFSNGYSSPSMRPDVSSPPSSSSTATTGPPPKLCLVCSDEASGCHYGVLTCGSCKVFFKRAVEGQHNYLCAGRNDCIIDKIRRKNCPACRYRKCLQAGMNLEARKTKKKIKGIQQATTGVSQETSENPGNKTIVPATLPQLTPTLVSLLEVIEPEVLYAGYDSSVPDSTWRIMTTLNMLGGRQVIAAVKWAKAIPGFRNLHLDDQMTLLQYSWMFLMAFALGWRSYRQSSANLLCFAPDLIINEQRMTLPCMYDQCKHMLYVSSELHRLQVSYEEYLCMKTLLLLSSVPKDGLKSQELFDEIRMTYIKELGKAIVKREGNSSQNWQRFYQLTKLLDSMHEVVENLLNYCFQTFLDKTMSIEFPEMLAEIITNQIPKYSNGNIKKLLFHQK
In short: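 Steps: seed GR-bla HeLa cells, incubate 4 h at 37 C/5% CO2; pin-transfer DMSO-dissolved compounds; incubate 18 h at 37 C; add LiveBLAzer B/G FRET substrate; after 2 h at room temperature, measure fluorescence.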

[19] = target: Glucocorticoid receptor (Homo sapiens) (UniProt P04150); test: qHTS assay to identify small molecule antagonists of the glucocorticoid receptor (GR) signaling pathway (AID 720692; active = well fitted inhibition curve with a large enough effect in the signal ratio in the repeat runs, not every such curve was filed as active; inconclusive = weak or mixed curves, or effect the other way; inactive = no such curve, though single readings can be large or run the other way; the % refers to the signal ratio; also: potency is read from the fitted curve at half-maximal effect)
In short: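 Antagonism was scored as loss of dexamethasone-driven (5 nM final) reporter signal in HeLa cells bearing a glucocorticoid response element–beta-lactamase construct, after 18 h compound exposure at 37 C and 2 h FRET substrate loading.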

Measured: Potency

CC[C@@H]1/C=C(\C)C[C@H](C)C[C@H](OC)[C@H]2O[C@@](O)(C(=O)C(=O)N3CCCC[C@H]3C(=O)O[C@H](/C(C)=C/[C@@H]3CC[C@@H](Cl)[C@H](OC)C3)[C@H](C)[C@@H](O)CC1=O)[C@H](C)C[C@@H]2OC
not listed: [16] | [17] | [18] | [19]
inactive: all other assays above

CCOC(=O)c1c[nH]c2cc(OCC(C)C)c(OCC(C)C)cc2c1=O
not listed: [4] | [6]
inactive: all other assays above

CN1CCc2c(c3ccccc3n2Cc2ccccc2)C1
not listed: [6] | [16] | [17] | [18] | [19]
inactive: all other assays above

CCCC(=O)O[C@]1(C(=O)COC(C)=O)CC[C@H]2[C@@H]3C[C@H](F)C4=CC(=O)C=C[C@]4(C)[C@@]3(F)[C@@H](O)C[C@@]21C
active: [18] 0.0043 µM [inconclusive]
not listed: [12] | [16] | [19]
inactive: all other assays above

CN(C)CC/C=C1/c2ccccc2CSc2ccccc21
not listed: [12] | [16]
inactive: all other assays above

CCCCC(F)(F)[C@@]1(O)CC[C@H]2[C@@H](CC(=O)[C@@H]2CCCCCCC(=O)O)O1
not listed: [6] | [12] | [16] | [19]
inactive: all other assays above

COc1cc(/C=C/C(=O)N2CCN(CC(=O)N3CCCC3)CC2)cc(OC)c1OC
not listed: [4] | [19]
inactive: all other assays above

CO[C@H]1C[C@H](O[C@H]2[C@H](C)O[C@@H](O[C@@H]3/C(C)=C/C[C@@H]4C[C@@H](C[C@]5(C=C[C@H](C)[C@@H](C6CCCCC6)O5)O4)OC(=O)[C@@H]4C=C(C)[C@@H](O)[C@H]5OC/C(=C\C=C\[C@@H]3C)[C@]54O)C[C@@H]2OC)O[C@@H](C)[C@@H]1O
active: [2] 6.68 µM | [3] 13.3 µM | [16] 11.9 µM
not listed: [4] | [18] | [19]
inactive: all other assays above

O=C(NNCNNC(=O)c1ccncc1)c1ccncc1
not listed: [11] | [16] | [18] | [19]
inactive: all other assays above

CC1(C)C2CC[C@]3(C)[C@H](C(=O)C=C4[C@@H]5C[C@@](C)(C(=O)O)CC[C@]5(C)CC[C@]43C)[C@@]2(C)CC[C@@H]1O[C@H]1O[C@H](C(=O)O)[C@@H](O)[C@H](O)[C@H]1O[C@@H]1O[C@H](C(=O)O)[C@@H](O)[C@H](O)[C@H]1O (stereo partly specified)
not listed: [12] | [16] | [18] | [19]
inactive: all other assays above

C=C1CC[C@H](O)CC1=C/C=C1\CCC[C@]2(C)[C@@H]([C@H](C)CCCC(C)(C)O)CC[C@@H]12
active: [2] 11.9 µM | [3] 13.3 µM
not listed: [9] | [13] | [16] | [18] | [19]
inactive: all other assays above

CC1=C(/C=C/C(C)=C/C=C/C(C)=C/C=C/C=C(C)/C=C/C=C(C)/C=C/C2=C(C)C(=O)CCC2(C)C)C(C)(C)CCC1=O
not listed: [6] | [9] | [16] | [19]
inactive: all other assays above

CO[C@H]1C=CO[C@@]2(C)Oc3c(C)c(O)c4c(O)c(c(/C=N/N5CCN(C6CCCC6)CC5)c(O)c4c3C2=O)NC(=O)/C(C)=C\C=C[C@H](C)[C@H](O)[C@@H](C)[C@@H](O)[C@@H](C)[C@H](OC(C)=O)[C@@H]1C
active: [2] 26.6 µM | [3] 21.1 µM | [16] 1.19 µM | [19] 21.3 µM
not listed: [4]
inactive: all other assays above

CCCCCc1ccc(C)cc1O
active: [16] 10.6 µM
not listed: [4] | [18]
inactive: all other assays above
